Several values for one entry are separate records, joined by “and”; a condition that tells them apart may be missing. Equal values may be shown once. Records with an inconclusive call do not appear. A call without a number means that no potency is given here. Where a structure was tested more than once in an assay, its records may differ in their call. Activity calls are given as the source filed them. Calls follow the shape of the dose curve; as a rule, active = well fitted curve in the direction sought with a large enough effect; inconclusive = small, poorly fitted or top-dose-only effect, or another doubt; inactive = no such curve, though single readings can be large; an effect the other way counts as inactive or inconclusive.
Legend:
[1] = biological target: Glutathione peroxidase 1 (Homo sapiens) (UniProt P07203); assay: Primary qHTS Assay for Inhibitors of Recombinant Selenoprotein Glutathione Peroxidase 1 (GPX1) (AID 1845191); conditions: recombinant GPX1, GR-coupled NADPH fluorescence, 15 min; series mostly up to 48.8 µM; also: nearly all actives have a fitted effect of over 65% in size
Method in brief: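 NADPH consumption tracked by fluorescence at 340/450 nm between t=0 and t=15 min, room temperature. Final mix: 10 nM GPX1, 100 nM glutathione reductase, 1 mM GSH, 0.5 mM NADPH, 0.5 mM cumene hydroperoxide, 0.01% BSA; 30 min compound–enzyme preincubation.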

[2] = biological target: Phospholipid hydroperoxide glutathione peroxidase GPX4 (Homo sapiens) (UniProt P36969); assay: Primary qHTS Assay for Inhibitors of Recombinant Selenoprotein Glutathione Peroxidase 4 (GPX4) (AID 1845192); conditions: recombinant GPX4, GR-coupled NADPH fluorescence, 15 min; series mostly up to 50 µM; also: nearly all actives have a fitted effect of over 65% in size; also: potency is read from the fitted curve at half-maximal effect
Method in brief: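 NADPH consumption followed by fluorescence at 340/450 nm, t=0 and after 15 min at room temperature. Reaction started with cumene hydroperoxide (0.5 mM final) after 30 min compound–GPX4 preincubation; final 200 nM GPX4, 100 nM GR, 1 mM GSH, 0.5 mM NADPH.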

[3] = biological target: Luciferin 4-monooxygenase (Photinus pyralis) (UniProt P08659); assay: Primary firefly luciferase (FLuc) qHTS assay for identification of artifact compounds. (AID 1845220); conditions: purified firefly luciferase, luminescence, 5 min; series mostly up to 54.1 µM; also: nearly all actives have a fitted effect of over 60% in size
Method in brief: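 FLuc 10 nM; luciferin 10 uM; ATP 10 uM; Tris-acetate pH 7.6, Mg-acetate 10 mM; 15 min RT preincubation; 5 min reaction; luminescence.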

[4] = Primary fluorescence-based thiol-reactive (MSTI) qHTS assay for identification of artifact compounds. (AID 1845221); conditions: MSTI thiol-reactivity probe, 1 h; series mostly up to 53.8 µM;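 also: thiol-reactive compounds lower the probe fluorescence signal; nearly all actives have a fitted effect of over 65% in size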
Method in brief: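 Thiol-reactive compounds detected by quenching of 4 uM MSTI fluorescence (525/598 nm) after 1 h room-temperature dark incubation in PBS pH 7.4, 2% DMSO. qHTS titration; percent inhibition Hill-fitted against Acetyl-MSTI/MSTI controls.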

[5] = test system: Nanoluciferase (engineered Oplophorus gracilirostris luciferase); assay: Primary Nanoluciferase (NLuc) qHTS assay for identification of artifact compounds. (AID 1845222); conditions: NLuc-conditioned medium, Nano-Glo luminescence, 5 min; series mostly up to 54.1 µM;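 also: NLuc secreted into diluted conditioned medium of S16 cells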
Method in brief: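 NLuc from S16 cell medium (1:55) plus test compounds, 15 min, room temperature. Luminescence after Nano-Glo (1:100) addition, 5 min.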

[6] = Primary redox qHTS assay for identification of artifact compounds. (AID 1845223); conditions: Amplex Red/HRP redox cycling with DTT, fluorescence; series mostly up to 53.8 µM
Method in brief: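 Redox-cycling detection via DTT (250 uM final) oxidation coupled to Amplex Red (25 uM)/HRP (250 mU/mL) in HBSS. 15 min preincubation plus 30 min after DTT, room temperature. Ex/Em 525/598 nm; 4-parameter Hill fit against DMSO and 10 uM DA3003.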

Sequence of Phospholipid hydroperoxide glutathione peroxidase GPX4 (Homo sapiens) (P36969 whole entry, looked up): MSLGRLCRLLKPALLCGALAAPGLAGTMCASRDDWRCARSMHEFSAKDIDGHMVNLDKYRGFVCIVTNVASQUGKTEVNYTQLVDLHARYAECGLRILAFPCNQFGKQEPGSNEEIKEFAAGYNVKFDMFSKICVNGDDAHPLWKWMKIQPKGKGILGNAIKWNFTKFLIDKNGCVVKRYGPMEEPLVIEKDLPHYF
Sequence of Glutathione peroxidase 1 (Homo sapiens) (P07203 whole entry, looked up): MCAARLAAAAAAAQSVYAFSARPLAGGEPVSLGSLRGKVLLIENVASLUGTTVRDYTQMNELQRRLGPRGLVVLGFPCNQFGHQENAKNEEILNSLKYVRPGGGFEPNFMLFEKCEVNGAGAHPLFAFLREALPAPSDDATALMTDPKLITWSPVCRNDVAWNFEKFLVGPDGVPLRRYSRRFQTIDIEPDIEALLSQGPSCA

For `COc1ccc(CCC(=O)Nc2nc3ccc(Cl)cc3s2)cc1OC`, the Potency [1] was “inactive”, the Potency [2] was “inactive” and the Potency [3] was “inactive”. For the same compound, the Potency [4] was “inactive”, the Potency [5] was “inactive” and the outcome [6] was “inactive”.

For `CC(=O)Nc1cccc(-n2c(=O)n(C3CC3)c(=O)c3c(Nc4ccc(I)cc4F)n(C)c(=O)c(C)c32)c1`, the Potency [1] was “inactive”, the Potency [2] was “inactive” and the Potency [3] was “inactive”. For the same compound, the Potency [4] was “inactive”, the Potency [5] was “inactive” and the outcome [6] was “inactive”.

In the case of `Nc1ncnc2c1c(-c1cccc(OCc3ccccc3)c1)cn2C1CC(CN2CCC2)C1` (stereo not given), the Potency [1] is reported as “inactive”, the Potency [2] is reported as “inactive” and the Potency [3] is reported as “inactive”. The Potency [4] was “inactive” and the Potency [5] was “inactive”.

For `CNC(=O)c1cc(Oc2ccc(NC(=O)Nc3ccc(Cl)c(C(F)(F)F)c3)c(F)c2)ccn1`, the Potency [1] was “inactive”, the Potency [2] was “inactive” and the Potency [3] was “inactive”. The Potency [4] was “inactive”, the Potency [5] was “inactive” and the outcome [6] was “inactive”.

For `Cc1cnc(-c2cc(N3CCN(C(=O)CCS(C)(=O)=O)CC3)ncc2Cl)c(C)c1`, the Potency [1] was “inactive”, the Potency [2] was “inactive” and the Potency [3] was “inactive”. For the same compound, the Potency [4] was “inactive” and the Potency [5] was “inactive”.

In the case of `COc1ccc(-c2cc3nccn3c(Nc3ncccc3C(N)=O)n2)cc1OC`, the Potency [1] is reported as “inactive”, the Potency [2] is reported as “inactive” and the Potency [3] is reported as “inactive”. For the same compound, the Potency [4] was “inactive”, the Potency [5] was “inactive” and the outcome [6] was “inactive”.

With `CCC(C)SSc1ncc[nH]1` (stereo not given) the Potency [1] was “inactive” and the Potency [2] was “inactive”.

With `Cc1cnc(Nc2cccc(CN3CCOCC3)c2)nc1Nc1cccc(S(=O)(=O)NC(C)(C)C)c1` the Potency [1] was “inactive”, the Potency [2] was “inactive” and the Potency [3] was “inactive”. For the same compound, the Potency [4] was “inactive”, the Potency [5] was “inactive” and the outcome [6] was “inactive”.

In the case of `Cc1ccccc1C(C(=O)NC1CCCCC1)N(C(=O)CNc1ccc(C#N)cc1)c1cccc(F)c1` (stereo not given), the Potency [1] is reported as “inactive”, the Potency [2] is reported as “inactive” and the Potency [3] is reported as “inactive”. The Potency [4] was “inactive”, the Potency [5] was “inactive” and the outcome [6] was “inactive”.

For `Cc1ccccc1C(=O)c1ccc(Nc2ccc(Br)cc2N)cc1Cl`, the Potency [1] was “inactive”, the Potency [2] was “inactive” and the Potency [3] was “inactive”. The Potency [4] was “inactive”, the Potency [5] was “inactive” and the outcome [6] was “inactive”.

For `COc1cc2nccc(Oc3ccc(NC(=O)Nc4cc(C)on4)c(Cl)c3)c2cc1OC`, the Potency [1] was “inactive”, the Potency [2] was “inactive” and the Potency [3] was “inactive”. For the same compound, the Potency [4] was “inactive”, the Potency [5] was “inactive” and the outcome [6] was “inactive”.

With `Cn1cnc(-c2cc3nccc(Oc4ccc(NC(=S)NC(=O)Cc5ccccc5)cc4F)c3s2)c1` the Potency [1] was “inactive”, the Potency [2] was “inactive and 7.18 µM (active)” and the Potency [3] was “inactive”. The Potency [4] was “inactive”, the Potency [5] was “inactive” and the outcome [6] was “inactive”.

With `C[C@@]1(c2cc(-c3cncnc3)c(F)cc2F)CCSC(N)=N1` the Potency [1] was “inactive”, the Potency [2] was “inactive” and the Potency [3] was “inactive”. The Potency [4] was “inactive”, the Potency [5] was “inactive” and the outcome [6] was “inactive”.

With `N#CC1(c2cccc(C(=O)Nc3cc(Oc4ccc5nc(NC(=O)C6CC6)sc5n4)ccc3F)c2Cl)CC1` the Potency [1] was “inactive”, the Potency [2] was “inactive” and the Potency [3] was “inactive”. For the same compound, the Potency [4] was “inactive”, the Potency [5] was “inactive” and the outcome [6] was “inactive”.

In the case of `Nc1ccc(-c2ccc3ncc4ccc(=O)n(-c5cccc(C(F)(F)F)c5)c4c3c2)cn1`, the Potency [1] is reported as “inactive”, the Potency [2] is reported as “inactive” and the Potency [3] is reported as “inactive”. The Potency [4] was “inactive”, the Potency [5] was “inactive” and the outcome [6] was “inactive”.

For `CCc1cccc(CC)c1NC(=O)N1Cc2[nH]nc(NC(=O)c3ccc(N4CCN(C)CC4)cc3)c2C1`, the Potency [1] was “inactive”, the Potency [2] was “inactive” and the Potency [3] was “inactive”. The Potency [4] was “inactive”, the Potency [5] was “inactive” and the outcome [6] was “inactive”.

In the case of `O=C(O)CCNc1cc(N2CCc3ccccc3CC2)nc(-c2ccccn2)n1`, the Potency [1] is reported as “inactive”, the Potency [2] is reported as “inactive” and the Potency [3] is reported as “inactive”. For the same compound, the Potency [4] was “inactive”, the Potency [5] was “inactive” and the outcome [6] was “inactive”.

In the case of `Cc1cc2c(cc1C1(c3ccc(C(=O)O)cn3)CC1)C(C)(C)CCC2(C)C`, the Potency [1] is reported as “inactive”, the Potency [2] is reported as “inactive” and the Potency [3] is reported as “inactive”. For the same compound, the Potency [4] was “inactive”, the Potency [5] was “inactive” and the outcome [6] was “inactive”.

With `Cc1csc(-c2nnc(Nc3ccc(Oc4ncccc4-c4ccnc(N)n4)cc3)c3ccccc23)c1` the Potency [1] was “inactive”, the Potency [2] was “inactive” and the Potency [3] was “inactive”. The Potency [4] was “inactive”, the Potency [5] was “inactive” and the outcome [6] was “inactive”.

For `O[C@@H](COc1cccc2ncccc12)CN1CCN(C2c3ccccc3[C@@H]3[C@H](c4ccccc42)C3(F)F)CC1` (stereo not given in full), the Potency [1] was “inactive”, the Potency [2] was “inactive” and the Potency [3] was “inactive”. For the same compound, the Potency [4] was “inactive”, the Potency [5] was “inactive” and the outcome [6] was “inactive”.

For `Cc1nc2c([nH]1)CCN(C(=O)c1ccc(NC(=O)c3ccccc3-c3ccccc3)cc1)c1ccccc1-2`, the Potency [1] was “inactive”, the Potency [2] was “inactive” and the Potency [3] was “inactive”. For the same compound, the Potency [4] was “inactive”, the Potency [5] was “inactive” and the outcome [6] was “inactive”.

— PubChem BioAssay (NCATS)
